Here are results for 39 compounds from the supplement of paper PMC7156485.

± gives the standard deviation of the averaged measurements.
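Further: TDF denotes transformed human dermal fibroblasts of mesenchymal origin.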

In the first assay the test system is HCC1569. Kind of assay: cell number relative to DMSO (% of DMSO); higher = more cells (less growth inhibition / toxicity). The following applies: concentration: 10 µM; 24 h. Put shortly: (§1)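 Cell number or H1.0 nuclear intensity appears as percent of the plate control, based on the median of replicates. Measurements came from HCC1569 and TDF cells exposed in triplicate to compounds at 10 µM for 24 h at 37 °C, then imaged in six fields per well at ×10. Positional effects were smoothed out of HCC1569 values.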
`Cl.OC(CCN1CCCCC1)(c1ccccc1)C1CCCCC1` (configuration not stated) [Trihexyphenidyl hydrochloride]: the cell number was 103.

Compound `CCCCCC=CCC1OC1C=CC(O)CC=CCCCC(=O)O` (configuration not stated) [Hepoxilin A3] displayed a cell number of 107.

As for `Nc1ccn(C2OC(CO)C(O)C2(F)F)c(=O)n1` (configuration not stated) [Gemcitabine], the cell number amounted to 74.8.

`CCCCCC#CCC(O)C=CC=CC=CC(O)CCCC(=O)O` (configuration not stated) [14,15-Dehydroleukotriene B4] returned a cell number of 101.

The compound `CC12CCC3c4ccc(O)cc4CC(CCCCCCCCCS(=O)CCCC(F)(F)C(F)(F)F)C3C1CCC2O` (configuration not stated) [Fulvestrant] came in with a cell number of 94.7.

`CC(=O)SCC(Cc1ccccc1)C(=O)NCC(=O)OCc1ccccc1` (configuration not stated) [Racecadotril] yielded a cell number of 103.

In turn, `CC#CC1(O)CCC2C3CCC4=CC(=O)CCC4=C3C(c3ccc(N(C)C)cc3)CC21C` (configuration not stated) [Mifepristone] showed a cell number of 101 ± 8.2.

In the case of `Oc1ccc(-c2c(-c3ccccc3)nn3c(C(F)(F)F)cc(C(F)(F)F)nc23)cc1`, the cell number came out at 67.9.

As to `CC1=CC(=O)C2=C(C)CCC3C(C)C(=O)OC3C12` (configuration not stated) [Leucomisine], the cell number was found to be 99.3.

`CC(C)CCN1c2nc(Nc3cc(F)c(O)c(F)c3)ncc2N(C)C(=O)C1C` (configuration not stated) returned a cell number of 65.

`Cl.N=C(N)c1ccccc1` [Benzamidine hydrochloride] yielded a cell number of 100.

`O=C(Nc1cccc(-c2ccccc2)c1)OC1CCCCC1` [cyclohexyl [1,1'-biphenyl]-3-ylcarbamate]: the cell number turned out to be 105.

As for `CC(CCc1ccc(O)cc1)NCCc1ccc(O)c(O)c1.Cl` (configuration not stated) [Dobutamine hydrochloride], the cell number was determined as 101.

The next assay concerns TDF. The description is as above. To be noted: concentration: 10 µM; 24 h. Put shortly: as §1
For `O=C(CCCc1ccc(-c2ccccc2F)cc1)Nc1ccc(O)cc1` [MK2a Inhibitor], the cell number turned out to be 11.1.

With `CCN1CCN(C(=O)NC(C(=O)NC2C(=O)N3C(C(=O)O)=C(CSc4nnnn4C)CSC23)c2ccc(O)cc2)C(=O)C1=O` (configuration not stated) [Cefoperazone acid], the cell number came out at 103.

Compound `O=C(Nc1ccccc1)c1cc([N+](=O)[O-])ccc1Cl` returned a cell number of 90.5.

In the case of `CCn1c(-c2nonc2N)nc2c(C#CC(C)(C)O)ncc(OCC3CCCNC3)c21` (configuration not stated), the cell number was 71.5.

Regarding `CCCCCOC(=O)Nc1nc(=O)n(C2OC(C)C(O)C2O)cc1F` (configuration not stated) [Capecitabine], the cell number came to 98.9.

In the case of `CCCOC(=O)c1cc(O)c(O)c(O)c1` [N-Propyl gallate], the cell number was 91.

Turning to `CN1C2CCC1CC(OC(c1ccccc1)c1ccccc1)C2.CS(=O)(=O)O` (configuration not stated) [Benztropine mesylate], the cell number was determined as 114.

`O=C(NCCCCCCNC(=O)ON=C1CCCCC1)ON=C1CCCCC1` showed a cell number of 100.

Consider `COc1cc(C2CC(=O)c3c(O)cc(O)cc3O2)ccc1O` (configuration not stated) [Homoeriodictyol], for which the cell number amounted to 99.7.

For the compound `O=C1NC(=O)C(=Cc2cccc(C(F)(F)F)c2)S1` [PIM1/2 Kinase Inhibitor V], the cell number stood at 103.

`Clc1ccccc1C(c1ccccc1)(c1ccccc1)n1ccnc1` [Clotrimazole] registered a cell number of 69.1.

For `CN1C(CC(=O)c2ccccc2)CCCC1CC(O)c1ccccc1.Cl` (stereo not drawn) [alpha-Lobeline hydrochloride], the cell number stood at 108.

In turn, `COCc1c(C(C)C)nc(C(C)C)c(C=CC(O)CC(O)CC(=O)O)c1-c1ccc(F)cc1` (configuration not stated) [Cerivastatin] came in with a cell number of 39.

As to `Cl.NC(N)=NC(=O)c1nc(Cl)c(N)nc1N` [Amiloride hydrochloride], the cell number is 100.

The compound `C=C1C(=CC=C2CCCC3(C)C2CCC3C(C)C=CC(O)C2CC2)CC(O)CC1O` (configuration not stated) [Calcipotriene] showed a cell number of 109.

`CC(=O)Oc1ccccc1C(=O)O` [Acetylsalicylic Acid] had a cell number of 99.

In turn, `O=C(c1ccc2c(c1)OCCO2)N1CCCCC1` registered a cell number of 92.2.

With `COc1cc(C(=O)OCCC[NH+]2CCC[NH+](CCCOC(=O)c3cc(OC)c(OC)c(OC)c3)CC2)cc(OC)c1OC.[Cl-].[Cl-]` [Dilazep hydrochloride], the cell number worked out at 90.1.

As to `NC1(C(=O)O)CCc2cc(C(=O)O)ccc21` (configuration not stated), the cell number was 113.

Compound `CCN(CC)CCNC(=O)c1cc(S(C)(=O)=O)ccc1OC.Cl` [Tiapride hydrochloride] gave a cell number of 107.

The compound `O=C(Nc1ccc(S(=O)(=O)Nc2nccs2)cc1)C(c1ccccc1)c1ccccc1` came in with a cell number of 105.

`CCCCCC(O)C=CC1C(O)CC2OC(=CCCCC(=O)[O-])CC21.[Na+]` (configuration not stated) [Prostaglandin I2 Na] showed a cell number of 98.1.

`CC(C[N+](C)(C)C)OC(N)=O.[Cl-]` (configuration not stated) [Bethanechol chloride] registered a cell number of 100.

In turn, `CC(N)(Cc1ccc(O)cc1)C(=O)O` [L-alpha-Methyl-p-tyrosine] displayed a cell number of 111.

The compound `CC(NCCc1ccc(O)cc1)C(O)c1ccc(O)cc1.Cl` (configuration not stated) [Ritodrine hydrochloride] registered a cell number of 113.

`CCCCCCCC/C=C\CCCCCCCC(=O)NCC(=O)O` [[(9Z)-9-octadecenoylamino]acetic acid]: the cell number was found to be 100.

Compound `Cl.OC(CCN1CCCCC1)(c1ccccc1)C1CCCCC1` (configuration not stated) [Trihexyphenidyl hydrochloride] registered a cell number of 104.

In turn, `CCCCCC=CCC1OC1C=CC(O)CC=CCCCC(=O)O` (configuration not stated) [Hepoxilin A3] registered a cell number of 102.

As for `Nc1ccn(C2OC(CO)C(O)C2(F)F)c(=O)n1` (configuration not stated) [Gemcitabine], the cell number stood at 42.4.

The compound `CCCCCC#CCC(O)C=CC=CC=CC(O)CCCC(=O)O` (configuration not stated) [14,15-Dehydroleukotriene B4] displayed a cell number of 96.7.

Consider `CC12CCC3c4ccc(O)cc4CC(CCCCCCCCCS(=O)CCCC(F)(F)C(F)(F)F)C3C1CCC2O` (configuration not stated) [Fulvestrant], for which the cell number amounted to 94.3.

On to `CC(=O)SCC(Cc1ccccc1)C(=O)NCC(=O)OCc1ccccc1` (configuration not stated) [Racecadotril], for which the cell number was found to be 117.

Compound `CC#CC1(O)CCC2C3CCC4=CC(=O)CCC4=C3C(c3ccc(N(C)C)cc3)CC21C` (configuration not stated) [Mifepristone] yielded a cell number of 111 ± 13.

In turn, `Oc1ccc(-c2c(-c3ccccc3)nn3c(C(F)(F)F)cc(C(F)(F)F)nc23)cc1` showed a cell number of 12.4.

As to `CC1=CC(=O)C2=C(C)CCC3C(C)C(=O)OC3C12` (configuration not stated) [Leucomisine], the cell number is 111.

Consider `CC(C)CCN1c2nc(Nc3cc(F)c(O)c(F)c3)ncc2N(C)C(=O)C1C` (configuration not stated), for which the cell number turned out to be 29.6.

Compound `Cl.N=C(N)c1ccccc1` [Benzamidine hydrochloride] displayed a cell number of 103.

Turning to `O=C(Nc1cccc(-c2ccccc2)c1)OC1CCCCC1` [cyclohexyl [1,1'-biphenyl]-3-ylcarbamate], the cell number was determined as 94.2.

For the compound `CC(CCc1ccc(O)cc1)NCCc1ccc(O)c(O)c1.Cl` (configuration not stated) [Dobutamine hydrochloride], the cell number is 95.7.
